These results are taken from PubChem BioAssay (NCATS).

“And” between values parts separate entries of the source, which are not always exact repeats. Equal entries are not always repeated. The source made the active and inactive calls. Calls come from the whole dose curve; as a rule, active = well fitted activation curve with a large enough effect; inconclusive = small, poorly fitted or top-dose-only effect; inactive = flat fitted curve, though single readings scatter.

Peroxisome proliferator-activated receptor alpha (Homo sapiens), sequence (Q07869 whole entry, looked up): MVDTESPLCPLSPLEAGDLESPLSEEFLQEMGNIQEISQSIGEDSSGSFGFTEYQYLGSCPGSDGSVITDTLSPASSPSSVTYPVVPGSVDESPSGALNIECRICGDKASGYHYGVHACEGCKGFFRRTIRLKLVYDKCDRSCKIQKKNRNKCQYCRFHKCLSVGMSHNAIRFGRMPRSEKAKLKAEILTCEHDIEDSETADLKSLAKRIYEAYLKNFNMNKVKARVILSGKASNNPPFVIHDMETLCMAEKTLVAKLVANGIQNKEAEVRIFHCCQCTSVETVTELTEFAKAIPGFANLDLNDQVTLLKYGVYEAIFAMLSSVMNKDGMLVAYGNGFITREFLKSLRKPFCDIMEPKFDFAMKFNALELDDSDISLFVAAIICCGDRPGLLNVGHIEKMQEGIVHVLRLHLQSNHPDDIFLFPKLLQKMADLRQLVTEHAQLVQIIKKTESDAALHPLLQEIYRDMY

The target in this assay is Peroxisome proliferator-activated receptor alpha (Homo sapiens) (UniProt Q07869). The assay is described as follows: qHTS assay for small molecule agonists of the peroxisome proliferator-activated receptor alpha (PPARalpha) signaling pathway (AID 651778). Note: % of control where 0% means no effect. The conditions noted are these: PathHunter PPARalpha complementation, chemiluminescence, 6 h; active compounds read high. In a few lines:
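Cells plated at 2,000/well and held overnight at 37 C, 5% CO2, then compound added by pin tool for 6 hr; after PathHunter detection reagent and 60 min at room temperature, chemiluminescence from enzyme complementation was read.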
As to `CCOc1ccc(NC(C)=O)cc1`, the max response is -5.21% (inactive) and -4.18% (inactive).

In the case of `COc1ccc(C(Cl)=C(c2ccc(OC)cc2)c2ccc(OC)cc2)cc1`, the max response was -4.66% (inactive).

Consider `C/C=C/c1ccc(O)c(OC)c1`, for which the max response is -4.52% (inactive) and -2.32% (inactive).

As to `OC[C@H]1O[C@@H]2O[C@H]3[C@H](O)[C@@H](O)[C@@H](O[C@H]4[C@H](O)[C@@H](O)[C@@H](O[C@H]5[C@H](O)[C@@H](O)[C@@H](O[C@H]6[C@H](O)[C@@H](O)[C@@H](O[C@H]7[C@H](O)[C@@H](O)[C@@H](O[C@H]8[C@H](O)[C@@H](O)[C@@H](O[C@H]1[C@H](O)[C@H]2O)O[C@@H]8CO)O[C@@H]7CO)O[C@@H]6CO)O[C@@H]5CO)O[C@@H]4CO)O[C@@H]3CO`, the max response is -4.97% (inactive).

In the case of `CCCN(CCC)S(=O)(=O)c1ccc(C(=O)O)cc1`, the max response is -6.45% (inactive) and -0.148% (inactive).

Turning to `CCCCOC(=O)CC(CC(=O)OCCCC)(OC(C)=O)C(=O)OCCCC`, the max response was 5.65% (inactive).

Take `C#C[C@]1(O)CC[C@H]2[C@@H]3CCC4=Cc5oncc5C[C@]4(C)[C@H]3CC[C@@]21C`: the max response is -4.33% (inactive).

With `CCCCCCCCCCCCCC(=O)OC(C)C`, the max response was -1.44% (inactive).

On to `CCOc1ccccc1C(N)=O`, for which the max response is -1.03% (inactive).

On to `COc1cc([C@H]2Oc3cc([C@H]4Oc5cc(O)cc(O)c5C(=O)[C@@H]4O)ccc3O[C@@H]2CO)ccc1O`, for which the max response was -8.58% (inactive).

As to `O=C(O)c1ccc(S(=O)(=O)N(Cl)Cl)cc1`, the max response was 7.46% (inactive).

Regarding `CC(C)(C)CC(C)(C)c1ccc(O)c(-n2nc3ccccc3n2)c1`, the max response was 12.6% (inactive).

On to `CCCCC(CC)COC(=O)c1ccc(N(C)C)cc1` (configuration not stated), for which the max response is 0.44% (inactive) and -4.46% (inactive).

Regarding `NCCNc1cccc2ccccc12`, the max response was -2.74% (inactive) and -3.34% (inactive).

In the case of `CC1(C)OC[C@@H]2O[C@@]3(C(=O)O)OC(C)(C)O[C@H]3[C@@H]2O1`, the max response is -1.9% (inactive).

For `NC(=O)c1ccccc1O`, the max response is 4.04% (inactive).

Consider `COc1ccc(C(=O)c2ccccc2)c(O)c1`, for which the max response is 1.86% (inactive) and -0.894% (inactive).

Turning to `CN(C)C(=O)Nc1ccc(Cl)c(Cl)c1`, the max response was 0.591% (inactive).

For `CCCCCCCCCCCCCCCCO`, the max response is 0.0651% (inactive).

In the case of `C=C[C@@]1(C)CC(=O)[C@]2(O)[C@@]3(C)[C@@H](O)CCC(C)(C)[C@@H]3[C@H](O)[C@H](OC(C)=O)[C@@]2(C)O1`, the max response is 0.227% (inactive).

As for `CCCCCCCC/C=C\CCCCCCCCN`, the max response is 0.202% (inactive).

Regarding `Oc1c(Cl)cc(Cl)c(Cl)c1Cc1c(O)c(Cl)cc(Cl)c1Cl`, the max response was 1.56% (inactive) and 1.87% (inactive).
